The supplement of paper PMC9948646
Values without a mark were called inactive.

Test system: gramicidin D channels in DC22:1PC lipid vesicles (bilayer-modifying potency)
Assay: initial Tl+ fluorescence quench rate relative to no-drug control (NormRate, gramicidin monomer-dimer shift) (ratio (fold of control)); higher = stronger bilayer-modifying effect (equilibrium shifted toward conducting dimers), active = 1.5 or more
Details: 10 µM; lipid concentration 50 µM; temperature: 25 °C
Experimental: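 Stopped-flow fluorescence quench assay: ANTS-loaded DC22:1PC large unilamellar vesicles doped with gramicidin D (1:2000), 50 µM lipid, equilibrated 10 min with 10 µM drug (0.1% DMSO), mixed with Tl+ quench buffer at 25°C. Initial quench rate (Tl+ influx) was fitted with a modified stretched exponential and normalised to the no-drug control rate (NormRate); duplicates from two independent LUV preparations (triplicates for 7 drugs).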

Row | SMILES | initial Tl+ fluorescence quench rate
1 | CN(C(=O)c1cc2c(-c3cncnc3)cccc2[nH]1)c1ccccc1 | 1.12
2 | Cc1nn(C)cc1[C@H](C)Nc1nncc(-c2ccc(C(F)(F)F)cc2)n1 | 1.93 (active)
3 | COc1cc(C2=NCCN2)ccc1-c1cn(-c2cccc(C3=NCCN3)c2)nn1 | 1.01
4 | O=C1N(Cc2cc3ccccc3s2)C[C@H]2CN(Cc3ccccc3)CCN12 | 2.35 (active)
5 | CO[C@@H](C(=O)N1Cc2[nH]nc(NC(=O)c3ccc(N4CCN(C)CC4)cc3)c2C1)c1ccccc1 | 1.2
6 | CCN(CC)S(=O)(=O)c1ccc(Cl)c(C(=O)Nc2ccc3nc(C)sc3c2)c1 | 2.06 (active)
7 | CC(C)(C)C(=O)N(CCCCCCN1C[C@H](O)[C@@H](O)[C@H](O)[C@H]1CO)C1CCCCCC1 | 1.15
8 | CCN(CC)C(=O)N1CCN(C)CC1 | 1.1
9 | C[C@H](C(N)=O)N1CCCC[C@H]1c1ccc(OCc2cccc(F)c2)cc1 | 1.21
10 | COc1ccc(N(CCc2cccc(C)n2)C(C)=O)cc1 | 1.04
11 | COc1ccc(C2(C(=O)Nc3ccc(Br)cc3)CCCC2)cc1 | 1.14
12 | Cc1cc(Cl)c(S(=O)(=O)N2CCCC2)cc1OCC(=O)NC1CCCCC1 | 1.19
13 | COC[C@H](C)NC(=O)CSc1ncnc2sc(-c3ccccc3)cc12 | 1.33
14 | Clc1ccc(CCNc2cc(-c3ccccc3)nc3ncnn23)cc1 | 1.3
15 | Nc1ncc(Br)cc1-c1nc2cc(Cl)cnc2[nH]1 | 1.06
16 | Cc1cccc(Cn2ccc(NC(=O)c3ccc4c(c3)OCO4)n2)c1 | 1.35
17 | C[C@H]1CCCN(C(=O)[C@H](C)Nc2cc(Cl)ccc2N2CCOCC2)C1 | 1.23
18 | c1coc(CNc2nc(N3CCCCC3)nc3ccccc23)c1 | 1.02
19 | Nc1nccc2ccc(Oc3ccncc3)cc12 | 1.1

Row | SMILES | initial Tl+ fluorescence quench rate
20 | CCOC(=O)c1cc(-c2csc(Nc3c(C)cc(C)cc3C)n2)on1 | 1.15
21 | CC(C)(C)[C@H]1CC[C@H](CC2=C(O)C(=O)c3ccccc3C2=O)CC1 | 1.31
22 | CN1CCN(S(=O)(=O)c2ccc(-c3ccc4c(Nc5ncc(Cl)cn5)ccnc4c3)cc2)CC1 | 2.76 (active)
23 | CCOC(=O)c1noc(N)c1-c1ccccc1 | 1.03
24 | CCn1ncc2c(NC3CCOCC3)c(CNC(=O)c3ccnn3C)c(C)nc21 | 1.07
25 | CC(C)NCC(=O)Nc1cccc(C(=O)Nc2cccc(C(F)(F)F)c2)c1 | 1.37
26 | CCOC(=O)c1c(NC(=O)c2c(F)c(F)c(F)c(F)c2F)sc(C(N)=O)c1C | 1.41
27 | Cc1[nH]c2ccccc2c1[C@@H](c1cccs1)N1CCN(C)CC1 | 1.44
28 | Cc1cc(OCC(=O)Nc2ccc(C(C)C)cc2)n(C)c(=O)c1C#N | 1.25
29 | Nc1ncc(-c2cn[nH]c2)cc1-c1nc2cc(Cl)cnc2[nH]1 | 1.08
30 | C[C@H]1CS(=O)(=O)CCN1/N=C/c1ccc([N+](=O)[O-])o1 | 1.02
31 | CN1CCC[C@H]1CCO[C@](C)(c1ccccc1)c1ccc(Cl)cc1 | 2.33 (active)
32 | c1ccc(-c2nc(NC3CCCCC3)cc(C3CC3)n2)nc1 | 1.76 (active)
33 | Cc1cc(C(=O)Nc2cnn(Cc3ccc(Cl)cc3Cl)c2)no1 | 1.1
34 | COc1cc(NC(=O)Cc2nn(C)c(=O)c3ccccc23)ccc1Cl | 1.11
35 | c1ccc(Oc2ccc(-c3cc(CN4CCOCC4)[nH]n3)cc2)cc1 | 1.7 (active)
36 | Cc1ccc2nc(C)c(-c3ccn(Cc4ccccc4)n3)n2c1 | 1.28
37 | COc1ccc(S(=O)(=O)Nc2ccc(CN3CCN(C(=O)c4cccc(C#N)c4)CC3)cc2)cc1 | 1.41
38 | COc1cc(OC)cc(C(=O)NC[C@@H]2Cc3cc(Cl)cc(-c4ccncc4)c3O2)c1 | 2.47 (active)
